Bioassay records from PubChem.
GFP derepression: epigenetic GFP locus derepression in mouse cells; mouse C127i GFP locus derepression, cytometry, 30 h; Potency, µM (highest dose often 46.1 µM), for inactives: at the highest dose GFP derepression (activation); 68,000 compounds, 0.09% hits; AID 597; note: % of control where 0% means no effect
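Read-out is the number of GFP-positive cells, scored as fluorescent objects 20 to 120 um wide, reflecting derepression of a silenced CMV-GFP reporter in murine C127i cells after 30 h compound exposure at 37 C.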
HBB splice mod: alters splicing of the hemoglobin beta chain; HBB splicing reporter cell assay, activation; EGFP reporter with mutant IVS2-654 intron; response scale: normalised to 500 nM splice-correcting PNA; Potency, µM (series often up to 46.1 µM), without a hit: at the top dose activation, usual class: activators; 65,000 compounds, 0.06% hits; AID 925; note: potency is the fitted concentration of half-maximal effect; 0% is about no effect
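HeLa cells stably expressing EGFP interrupted by mutant beta-globin intron 2 (IVS2-654), 500/well in 2% FCS. Treated with compound for 2 days at 37C. Splicing correction scored as total well GFP intensity (488 nm excitation, 500-520 nm emission); 500 nM antisense PNA served as control.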
Bst PK mod: pyruvate kinase (B. stearothermophilus) modulation; purified pyruvate kinase, luminescence ATP production; ribose 5-phosphate activator present at AC10; 51,000 compounds, 1.2% hits; Potency, µM; in the data active = potency below about 11 µM; inconclusive = mostly about 12 µM to 25 µM;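 the screen sought inhibitors and activators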;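 note: potency is the fitted concentration of half-maximal effect; scaled between full activation by ribose 5 phosphate and full inhibition by luteolin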
FLuc inh: inhibitors of firefly luciferase | purified firefly luciferase, luminescence, 8 min | AID 411 | Potency, µM (highest dose often 57.1 µM), for inactives: at the top dose activity change, negative = inhibition, actives largely listed as inhibitors | P08659 | 72,000 compounds, 2.2% hits; note: potency is the fitted concentration of half-maximal effect; % is set by controls: 0 for no effect and ±100 for the full control effect; nearly all actives have a fitted effect of over 40% in size
Target sequence (P08659 whole entry, looked up): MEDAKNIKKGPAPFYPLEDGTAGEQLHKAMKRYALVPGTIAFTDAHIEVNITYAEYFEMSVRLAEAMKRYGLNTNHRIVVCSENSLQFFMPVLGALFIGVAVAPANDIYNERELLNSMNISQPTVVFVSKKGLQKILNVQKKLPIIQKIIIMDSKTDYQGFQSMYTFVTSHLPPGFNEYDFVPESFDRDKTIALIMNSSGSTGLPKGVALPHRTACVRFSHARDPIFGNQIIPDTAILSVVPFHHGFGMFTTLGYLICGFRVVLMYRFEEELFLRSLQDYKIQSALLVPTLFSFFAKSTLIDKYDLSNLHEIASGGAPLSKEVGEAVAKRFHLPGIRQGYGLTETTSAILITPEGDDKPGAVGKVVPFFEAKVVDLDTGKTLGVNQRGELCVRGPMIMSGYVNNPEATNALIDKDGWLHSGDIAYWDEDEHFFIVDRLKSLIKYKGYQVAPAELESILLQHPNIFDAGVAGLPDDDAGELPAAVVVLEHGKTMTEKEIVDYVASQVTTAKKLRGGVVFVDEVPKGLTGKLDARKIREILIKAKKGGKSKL
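Here, luciferase activity is measured as luminescence following an 8 min room-temperature reaction at 10 uM ATP, pH 7.2. Every library sample is titrated.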
The depositor's hits bear a star; i = inactive; ? = inconclusive; · = not tested or not shown; [ ] = remark or other dose. This is a sample that favours compounds with a hit; in the whole collection about 2.6% have one here. Unless noted, calls come from the whole dose curve; as a rule, active = well fitted curve in the direction sought with a large enough effect; inconclusive = small, poorly fitted or top-dose-only effect, or another doubt; inactive = no such curve, though single readings can be large; an effect the other way counts as inactive or inconclusive.

SMILES	GFP derepression	HBB splice mod	Bst PK mod	FLuc inh
COc1ccc(-n2c(C)cc(C(=O)CSc3nn4c(=O)c(C(C)(C)C)nnc4s3)c2C)cc1	1.2%	-0.9%	>57	2µM*
COc1ccc(OC(=O)c2ccncc2)cc1	0.0%	-4.8%	>11.4	-4.1%
COc1ccc(C(=O)/C=C/Nc2cc(C)on2)c(OC)c1	-4.4%	2.0%	3.8*	3.16µM*
Cc1ccc(C(=O)/C=C/Nc2ccccn2)cc1	2.6%[20.6 µM]	·	0.747*	0.398µM*
CCC(=O)Nc1nc2cc(OC)ccc2s1	-0.1%	7.3%	·	?
CC(C)(C)N1C(=O)c2ccc(C(=O)Nc3nccs3)cc2C1=O	-3.1%	-0.7%	·	5.01µM*
CCOC(=O)N/N=C1/C[C@@H](O)[C@@H](O)[C@@H]2[C@@H]3C(=O)N(C[C@@H]4CCCO4)C(=O)[C@H]3CC[C@H]12	·	1.9%[9.22 µM]	·	0.0%[11.4 µM]
O=C(c1ccco1)N1C(=O)c2cccc3cccc1c23	0.0%	1.0%	>57	1.3%
Fc1ccccc1OCCSc1nnnn1-c1ccccc1	-3.2%	0.4%	·	15.8µM*
c1ccc(-c2ccc(-c3nc(-c4cccnc4)no3)cc2)cc1	2.3%	-0.3%	·	3.16µM*
CCCCN1C(=O)/C(=C2\SC(N3CCCCC3)=NC2=O)c2ccccc21	12.5%	-2.8%	·	7.94µM*
CCOC(=O)c1sc(NC(=O)c2ccc(Cl)s2)cc1C	·	-0.4%	·	?
Cc1nnc(NC(=O)Nc2cccc(Cl)c2)s1	-3.1%	·	>57	-29.9%
COc1ccc(C2=NOC(C(=O)N3CCCc4ccccc43)C2)cc1 (stereo unspecified)	6.4%	-0.1%	·	15.8µM*
Cn1c(C(=O)NCc2ccco2)cc2c(=O)[nH]c3ccccc3c21	-1.3%	-0.9%	4.41*	-0.4%
CCCCNCC	·	0.8%	·	·
COc1cccc(-c2cc(C(=O)N3CCCCC3C)no2)c1 (stereo unspecified)	-1.6%	-0.3%	·	20µM*
Cc1ccc(Nc2nc(N)nc(CSc3nccn3C)n2)cc1	2.6%	-0.5%	·	20µM*
COc1ccccc1C(=O)Nc1ccc(N2CCN(S(C)(=O)=O)CC2)cc1	3.8%	·	·	-22.6%
CCc1cc2c(nc1CC)CCN(CC/C(C)=N/OCC[C@@H]1C=C[C@H](OC(C)=O)[C@H](COC(C)=O)O1)C2	·	2.2%[9.22 µM]	·	1.6%[11.4 µM]
CCCOc1ccc(-c2nnc(N)s2)cc1	4.9%[20.6 µM]	·	?	12.6µM*
C=C1CC2C=C(NC(C)=O)CC(C1)C2 (stereo unspecified)	0.0%	-0.5%[9.22 µM]	·	-0.6%
CCCC(=O)Nc1ccc(NC(=O)c2ccccc2Cl)nc1	0.0%	3.8%	>57	-14.9%
c1ccc(-c2noc(-c3cccnc3)n2)cc1	-3.5%	-1.0%[0.0738 µM]	·	12.6µM*
CC(C)n1c(SCC(=O)c2ccc3c(c2)OCCO3)nc2c1c(=O)n(C)c(=O)n2C	1.0%	·	>57	1.6%
SMILES	GFP derepression	HBB splice mod	Bst PK mod	FLuc inh
O=C(O)CCc1nc(-c2cccs2)no1	4.1%	0.0%	>57	1.6%
CC(=O)N1CCN(c2ccc(NCc3ccc(C)s3)cc2)CC1	·	-1.2%	·	-4.4%
CC(=O)O[C@H]1C2=CO[C@H](C)[C@H]3[C@H]4C5=C([C@H](O)[C@H]6O[C@@H]6C5=O)[C@H](O[C@H]4C)[C@@]23C(=O)[C@H]2O[C@@H]21	·	-0.7%[9.22 µM]	·	0.9%[11.4 µM]
CCCC(C)C(=O)Nc1ccc(C(N)=O)cc1 (stereo unspecified)	-1.5%	-1.7%[0.0738 µM]	·	1.1%
c1ccc(-c2nc(-c3ccncc3)no2)cc1	-2.7%	-0.6%	i	-23.6%
O=C(Nc1cccnc1)c1ccccc1Oc1ccccc1	0.0%	1.3%	>57	1.3%
CCOC(=O)CCN1C(=O)[C@H]2[C@H]3[C@H](O)[C@H](O)C/C(=N/OC[C@@H](O)COCc4ccco4)[C@H]3CC[C@@H]2C1=O	·	1.8%[9.22 µM]	·	1.6%[11.4 µM]
COc1ccccc1Nc1nc(N)nc(CSc2nncn2C)n1	3.4%	·	>57	1.9%
CCSc1ccccc1C(=O)Nc1cccnc1	13.8%	-0.1%	>57	1.4%
CSc1nc2[nH]c3c(c2c2nnnn12)CCCC3	0.0%[20.6 µM]	·	0.783*	-3.0%[25.5 µM]
CCOc1ccc2nc(NC(=O)Nc3cccs3)sc2c1	·	0.5%	·	0.631µM*
CC#C[C@@]1(O)CC[C@@H]2[C@@H]3CCC4=CC(=O)CCC4=C3[C@@H](c3ccc(N(C)C)cc3)C[C@]21C	-3.0%	0.4%	·	-9.0%
Cc1cccc2cc3c(nc12)SC(=NCC1CCCO1)N(Cc1ccco1)C3 (stereo unspecified)	3.16µM*	-0.5%[57.5 µM]	>57	-4.8%
CN(C)c1ccc(N=Nc2cccc3ccoc23)cc1	0.0%[9.22 µM]	3.5%[9.22 µM]	·	3.98µM*
Cn1c(-c2ccc(Br)o2)nc2ccccc21	3.7%	-0.2%[0.369 µM]	?	7.94µM*
O=C(Cn1cnc2ccccc2c1=O)OCC(=O)c1ccc2c(c1)OCCO2	0.0%	1.7%[57.5 µM]	>57	-1.7%
COc1ccc(OC)c2[nH]c(=O)c(CCNC(C)=O)cc12	·	-0.4%	·	-0.3%
Cc1nnc(Sc2nc(Sc3nnc(C)s3)nc(N3CCN(C)CC3)n2)s1	0.0%	·	>57	2.5%
Cc1occc1C(=O)Nc1ccc2c(c1)CCC2	0.0%	2.6%	·	25.1µM*
c1ccc(-c2ccc(-c3nc(-c4ccncc4)no3)cc2)cc1	-2.3%	-1.5%	·	3.16µM*
C=Cc1c(C)c2cc3nc(cc4[nH]c(cc5nc(cc1[nH]2)C(C)=C5CCC(=O)O)c(CCC(=O)OC)c4C)[C@@]1(C)C3=CC=C(C(=O)OC)[C@H]1C(=O)OC (tested in a mixture with another compound)	12.4%[20.6 µM]	-0.7%[20.6 µM]	·	-3.5%[25.5 µM]
O[C@@H](c1cc(-c2ccc(Cl)cc2)nc2ccccc12)[C@@H]1CCCCN1	2.4%[9.22 µM]	1.9%[9.22 µM]	·	2.4%[11.4 µM]
CO[C@@H]1/C=C\O[C@]2(C)Oc3c(C)c(O)c4c(O)c(c(CN5CCN(C)CC5)c(O)c4c3C2=O)NC(=O)/C(C)=C\C=C[C@@H](C)[C@@H](O)[C@H](C)[C@@H](O)[C@H](C)[C@H](OC(C)=O)[C@@H]1C	0.0%[9.22 µM]	5.3%[9.22 µM]	·	0.9%[11.4 µM]
Cc1ccc(CNc2ccc(N3CCOCC3)cc2)s1	-1.2%	·	i	12.6µM*
O=C(CS(=O)(=O)c1ccccc1)c1ccc2c(c1)OCCO2	-3.2%	0.5%	i	12.6µM*
SMILES	GFP derepression	HBB splice mod	Bst PK mod	FLuc inh
O=C(NCCN1C(=O)C2C3C=CC(C3)C2C1=O)Nc1ccc(Br)cc1 (stereo unspecified)	·	-1.0%	·	15.8µM*
COc1ccc(Cn2c(C3CC3)nc3ccc(NC(=O)C4CC4)cc3c2=O)cc1	1.3%	-0.2%[57.5 µM]	·	15.8µM*
NC(=O)c1ccc(-c2ncc(-c3ccccc3)o2)cc1	0.0%	-0.7%	3.95*	12.6µM*
CS(=O)(=O)c1ncc(Cl)c(C(=O)Nc2ccc(N3CCOCC3)cc2)n1	0.0%	-0.7%	>57	-26.1%
Cc1cc(C(=O)CN2C(=O)c3ccccc3S2(=O)=O)c(C)n1CC1CCCO1 (stereo unspecified)	7.5%	0.1%[57.5 µM]	·	15.8µM*
CN(C(=O)c1c(O)c2ccccc2n(C)c1=O)c1ccccc1	2.5%	·	·	25.1µM*
COc1ccc(C(=O)Oc2ccc(/C=N/O)cc2)cc1	3.0%	-2.3%	·	12.6µM*
C=C/C(=C\C)C[C@@H](CC(=O)N[C@@H](CCC(=O)O)CC(=O)O)NC(=O)[C@@H]1CNCC[C@H]1NC(=O)C[C@@H](NC(=O)C[C@H](Cc1ccccc1)NC(=O)[C@@H]1CCCC[C@H]1N)C(C)C	·	-0.7%	·	·
CCn1c(SCC(=O)c2c[nH]c3ccccc23)nnc1-c1cccs1	20µM*	?	>57	0.2%
COc1cc2ccccc2cc1C(=O)Nc1cccnc1	0.0%	-0.5%	i	15.8µM*
Cc1occc1C(=O)Nc1ccc(S(=O)(=O)N2CCN(C)CC2)cc1	2.6%	2.8%	>57	1.9%
COC(=O)c1sc2nc3c(cc2c1N)COC(C)(C)C3	2.1%	-0.6%[9.22 µM]	·	12.6µM*
O=C(CC1Nc2ccccc2NC1=O)c1ccccc1 (stereo unspecified)	0.0%	6.4%	·	12.6µM*
